# According to the supplement of paper PMC4022240:
# ± gives the standard deviation.
# Experiments:
# Experiment in all cases: peptide microarray binding signal (635 nm), min-max normalized on array (fraction of array maximum); higher = stronger binding
# Settings in all cases: peptide region: H2B 17-29
# [1] = target: T1, HaloTag-ATRX ADD domain (163-292)
# T1 chain: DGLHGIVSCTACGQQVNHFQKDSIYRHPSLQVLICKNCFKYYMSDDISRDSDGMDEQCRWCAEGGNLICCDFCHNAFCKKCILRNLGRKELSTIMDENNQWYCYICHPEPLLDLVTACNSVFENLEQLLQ
# Description: (§1)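 Histone 13-mer peptides were synthesized as cellulose conjugates with a C-terminal 20-atom PEG linker and printed in triplicate on nitrocellulose. The sequence given is the unmodified backbone; PTMs (Kme1/2/3, Kac, Sph/Tph, Rme/Rme2a/Rme2s, Rcit) are listed in the label and the 'peptide modifications' condition. Slides were probed at 4 °C for 1 h with biotin-labelled (HQ)5-HaloTag reader fusions (ATRX-ADD, ING2-PHD) then streptavidin-Alexa647, or with rabbit histone antibodies then anti-rabbit Alexa647. The mean 635 nm signal of the triplicate spots was scaled 0-1 between the lowest and highest values on each array.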
# [2] = target: HaloTag-ING2 PHD (mouse Ing2 200-280)
# Description: as §1
# [3] = target: anti-H3K4me3 antibody ab8580
# Description: as §1
# [4] = target: anti-H3K9me3 antibody ab8898
# Description: as §1
# [5] = peptide modifications: H2BK23ac H2BK24ac, binder concentration: 1:2,000 dilution
# [6] = peptide modifications: H2BK23ac H2BK24ac, binder concentration: 1:10,000 dilution
# [7] = peptide modifications: H2BK27ac, binder concentration: 1:2,000 dilution
# [8] = peptide modifications: H2BK27ac, binder concentration: 1:10,000 dilution
# [9] = peptide modifications: H2BK23ac, binder concentration: 1:2,000 dilution
# [10] = peptide modifications: H2BK23ac, binder concentration: 1:10,000 dilution
# [11] = peptide modifications: H2BK27ac H2BK28ac, binder concentration: 1:2,000 dilution
# [12] = peptide modifications: H2BK27ac H2BK28ac, binder concentration: 1:10,000 dilution
# [13] = peptide modifications: H2BK23ac H2BK28ac, binder concentration: 1:2,000 dilution
# [14] = peptide modifications: H2BK23ac H2BK28ac, binder concentration: 1:10,000 dilution
binder,measurement,setting,value
AVTKAQKKDGKKR [H2B 17-29 A V T K A Q Kac Kac D G K K R],peptide microarray binding signal,"[1]; peptide modifications: H2BK23ac H2BK24ac, binder concentration: 50 nM",0.00605 ± 0.00096
same,peptide microarray binding signal,"[1]; peptide modifications: H2BK23ac H2BK24ac, binder concentration: 500 nM",0.00486 ± 0.0017
same,peptide microarray binding signal,"[2]; peptide modifications: H2BK23ac H2BK24ac, binder concentration: 10 nM",0.00543 ± 0.00017
same,peptide microarray binding signal,"[2]; peptide modifications: H2BK23ac H2BK24ac, binder concentration: 100 nM",0.00347 ± 0.00023
same,peptide microarray binding signal,[3]; [5],0.000566 ± 8.2e-05
same,peptide microarray binding signal,[3]; [6],0.00257 ± 0.00026
same,peptide microarray binding signal,[4]; [5],0.000951 ± 7.5e-05
same,peptide microarray binding signal,[4]; [6],0.00115 ± 4.1e-05
AVTKAQKKDGKKR [H2B 17-29 A V T K A Q K K D G Kac K R],peptide microarray binding signal,"[1]; peptide modifications: H2BK27ac, binder concentration: 50 nM",0.00248 ± 9e-05
same,peptide microarray binding signal,"[1]; peptide modifications: H2BK27ac, binder concentration: 500 nM",0.00624 ± 0.00045
same,peptide microarray binding signal,"[2]; peptide modifications: H2BK27ac, binder concentration: 10 nM",0.00185 ± 3.3e-05
same,peptide microarray binding signal,"[2]; peptide modifications: H2BK27ac, binder concentration: 100 nM",0.00149 ± 4.1e-05
same,peptide microarray binding signal,[3]; [7],0.00126 ± 4.4e-05
same,peptide microarray binding signal,[3]; [8],0.000913 ± 1.6e-05
same,peptide microarray binding signal,[4]; [7],0.000302 ± 3.1e-06
same,peptide microarray binding signal,[4]; [8],0.000404 ± 4.4e-06
AVTKAQKKDGKKR [H2B 17-29 A V T K A Q Kac K D G K K R],peptide microarray binding signal,"[1]; peptide modifications: H2BK23ac, binder concentration: 50 nM",0.00376 ± 0.00013
same,peptide microarray binding signal,"[1]; peptide modifications: H2BK23ac, binder concentration: 500 nM",0.00514 ± 0.0009
same,peptide microarray binding signal,"[2]; peptide modifications: H2BK23ac, binder concentration: 10 nM",0.00424 ± 9.6e-05
same,peptide microarray binding signal,"[2]; peptide modifications: H2BK23ac, binder concentration: 100 nM",0.00666 ± 0.00022
same,peptide microarray binding signal,[3]; [9],0.00051 ± 9.7e-05
same,peptide microarray binding signal,[3]; [10],0.000742
same,peptide microarray binding signal,[4]; [9],0.000498 ± 3.6e-05
same,peptide microarray binding signal,[4]; [10],0.00104 ± 1.1e-05
AVTKAQKKDGKKR [H2B 17-29 A V T K A Q K K D G Kac Kac R],peptide microarray binding signal,"[1]; peptide modifications: H2BK27ac H2BK28ac, binder concentration: 50 nM",0.0047 ± 0.00043
same,peptide microarray binding signal,"[1]; peptide modifications: H2BK27ac H2BK28ac, binder concentration: 500 nM",0.00386 ± 0.00024
same,peptide microarray binding signal,"[2]; peptide modifications: H2BK27ac H2BK28ac, binder concentration: 10 nM",0.00418 ± 6.5e-05
same,peptide microarray binding signal,"[2]; peptide modifications: H2BK27ac H2BK28ac, binder concentration: 100 nM",0.00276 ± 0.00023
same,peptide microarray binding signal,[3]; [11],0.00017 ± 5.6e-06
same,peptide microarray binding signal,[3]; [12],0.00114 ± 1.2e-05
same,peptide microarray binding signal,[4]; [11],0.000544 ± 3e-05
same,peptide microarray binding signal,[4]; [12],0.0011 ± 4e-05
AVTKAQKKDGKKR [H2B 17-29 A V T K A Q Kac K D G K Kac R],peptide microarray binding signal,"[1]; peptide modifications: H2BK23ac H2BK28ac, binder concentration: 50 nM",0.00348 ± 0.00011
same,peptide microarray binding signal,"[1]; peptide modifications: H2BK23ac H2BK28ac, binder concentration: 500 nM",0.00929 ± 0.00055
same,peptide microarray binding signal,"[2]; peptide modifications: H2BK23ac H2BK28ac, binder concentration: 10 nM",0.00442 ± 0.00046
same,peptide microarray binding signal,"[2]; peptide modifications: H2BK23ac H2BK28ac, binder concentration: 100 nM",0.00312 ± 0.00011
same,peptide microarray binding signal,[3]; [13],0.002 ± 0.00012
same,peptide microarray binding signal,[3]; [14],0.000799 ± 8.3e-06
same,peptide microarray binding signal,[4]; [13],0.000529 ± 1.3e-05
same,peptide microarray binding signal,[4]; [14],0.000634
